Consider three compounds from PubChem BioAssay (NCATS).

Experiment [1] can be described thus: AP1 Signaling Pathway (AID 357; active means well fitted curve in either direction with a large enough effect, not every such curve was filed as active;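 further: ME-180 reporter cells stimulated with EGF at its EC50 level; on the % scale 0 is the no-effect control and ±100 the full control effect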). To be noted: ME-180 AP-1-bla reporter, EGF-induced, beta-lactamase ratio, 5 h; at 7.69 µM (top of the series) unless noted. In outline: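 In this screen, ME-180 cells in Opti-MEM with 0.5% dialyzed FBS received EC50 EGF and compound titrations for 5 h. AP-1 reporter beta-lactamase was detected via CCF4 ratio, giving AC50 for positive and negative modulators.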

The target in experiment [2] is Cytochrome P450 1A2 (Homo sapiens) (UniProt P05177). The experiment is described as follows: p450-cyp1a2 (AID 410; calls by dose curve;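 further: -100% = full effect of reference inhibitor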). The essentials:
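Read-out is luminescence from luciferin produced by CYP1A2 demethylation of Luciferin-ME (100uM, at Km). Detection reagent stopped the 60 min NADPH-dependent reaction; signals were normalized to 57 uM furafylline.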

A short description of experiment [3]: NFAT Signaling Pathway (AID 444; active means well fitted curve in either direction with a large enough effect, not every such curve was filed as active;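 further: carbachol stimulus at about its EC50 of 1 µM final; on the % scale 0 is the no-effect control and ±100 the full control effect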). The settings on record: Jurkat NFAT-bla M1, carbachol, beta-lactamase ratio, 5 h; at 7.69 µM (top of the series) unless noted. In outline: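 Read-out: CCF4 FRET ratio (460 nm/530 nm) after 1 h RT dye loading, used for %activity and AC50 from titration series. Cells: Jurkat NFAT-β-lactamase/M1 line, treated with compound plus 1 uM carbachol for 5 h, 37 °C.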

The nature of experiment [4]: Stat Signaling Pathway (AID 446; active means well fitted curve in either direction with a large enough effect, not every such curve was filed as active;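 further: ME-180 cervical cancer cells given 40 pM IL-6 alongside compound; SIE-controlled beta-lactamase reporter measured as 460/530 nm FRET emission ratio; on the % scale 0 is the no-effect control and ±100 the full control effect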). To be noted: ME-180 (cervical carcinoma) SIE beta-lactamase reporter, IL-6 stimulated, 5 h; at 7.69 µM (top of the series) unless noted. In outline:
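Overnight-plated ME-180 cells bearing a STAT Inducible Element beta-lactamase reporter; 5 h co-exposure to compound and 40 pM IL-6; values normalized to 300 pM IL-6 and 125 nM JAK inhibitor controls.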

Experiment [5] deals with Glucocorticoid receptor (Homo sapiens) (UniProt P04150). The experiment is described as follows: GR-GFP Redistribution (AID 450;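 active means compounds whose dose series gives a full or clear partial fitted curve of increased nuclear translocation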; further: potency means the concentration at half of the fitted maximal effect). To be noted: U2OS GR-GFP nuclear translocation, laser cytometry, 2 h.
For experiment [6] the target is unchanged. The experiment is described as follows: GR-EFC Redistribution (AID 451; calls by dose curve; further: potency means the concentration at half of the fitted maximal effect). The settings on record: CHO-K1 GR-EFC translocation, beta-gal luminescence, 2 h. In outline: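 Translocation of GR-ED fusion to nuclear EA restores b-gal, read by luminescence after 1 h room-temperature detection. Engineered CHO-K1 biosensor cells, 1,000/well, exposed 2 h at 37 C to titrations up to 46 uM final.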

Experiment [7] addresses Cytochrome P450 2C9 (Homo sapiens) (UniProt P11712). The experiment is described as follows: qHTS Assay for Inhibitors and Substrates of Cytochrome P450 2C9 (AID 883). Further: on the % scale 0 is the no-effect control and ±100 the full control effect; nearly all actives have a fitted effect of over 60% in size. In outline: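 Luminescent read-out of deoxyluciferin hydroxylation, normalized to 57uM sulphaphenazole (AC100). Reaction: 10nM enzyme, 100uM Luciferin-H (equal to KM), 25mM KPO4, 10 min compound preincubation, then 60 min with NADPH regeneration, both at 37C.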
On the technique in general: qHTS replaces the single test concentration by a dilution series.

For experiment [8], the target named is Cytochrome P450 2D6 (Homo sapiens) (UniProt P10635). The experiment is described as follows: qHTS Assay for Inhibitors and Substrates of Cytochrome P450 2D6 (AID 891).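 Further: luciferin methyl ether substrate demethylated by CYP2D6 with NADPH regeneration; on the % scale 0 is the no-effect control and ±100 the full control effect; nearly all actives have a fitted effect of over 60% in size.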 The essentials: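 Luminescent read-out of luciferin formed by 5 nM human CYP2D6 demethylating 30 uM Luciferin-ME EGE (Km level) over 60 min at room temperature after NADPH regeneration addition. Data normalized to full inhibition by 1.43 uM quinidine.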

Experiment [9] has as its target 3',5'-cyclic-AMP phosphodiesterase 4B (Homo sapiens) (UniProt Q07343). The experiment is described as follows: qHTS Assay for Inhibitors of PDE-IV (AID 607; active means well fitted activation curve with a large enough effect in the main read-out, with a control signal flat, not every such curve was filed as active; further: % of control where 0% means no effect). In outline:
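Live HEK293 cells with a modified cyclic nucleotide-gated (CNG) channel report intracellular cAMP via membrane-potential dye fluorescence (ex 535/em 590 nm). Endogenous PDE-IV was targeted. Compounds were tested at up to 22.9 uM final; RO 20-1724 100 uM served as control.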

Experiment [10] is described as follows: qHTS Assay for Identification of Small Molecule Antagonists for NFkB Signaling Pathway (AID 895; active means well fitted inhibition curve with a large enough effect in the signal ratio, with a control signal flat, not every such curve was filed as active; the % refers to the signal ratio; further: on the % scale 0 is the no-effect control and ±100 the full control effect). In outline:
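Beta-lactamase reporter read-out (460 and 530 nm emission ratio, 405 nm excitation, 2 hrs substrate loading RT) after 5 hr stimulation with 10 pM TNF alpha in compound-treated NFkB-bla ME-180 cells in low-serum medium.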

Experiment [11] is described as follows: qHTS Assay for Identification of Small Molecule Agonists for Thrombopoietin (TPO) Signaling Pathway (AID 917). Further: on the % scale 0 is the no-effect control and ±100 the full control effect. In outline:
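Quantitative HTS for pathway activators: compounds were pin-transferred onto IL-3-starved Ba/F3 cells expressing human TPO receptor, TPO was added at its EC50 (26 pM final), and after 24 hrs at 37 C reporter luciferase was measured.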

Experiment [12] has as its target Muscarinic acetylcholine receptor M1 (Rattus norvegicus) (UniProt P08482). The experiment is described as follows: qHTS Assay for Antagonists of Acetylcholine Muscarinic M1 Receptor: Measurement of IP-One Response (AID 944). Further: nearly all actives have a fitted effect of over 75% in size. The essentials: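 Antagonism was measured as loss of carbachol-driven (EC80) IP1 accumulation in CHO cells carrying rat M1, using a homogeneous IP-One TR-FRET kit read at 620 and 665 nm.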

Experiment [13] addresses Pyruvate kinase (Leishmania mexicana) (UniProt Q27686). The experiment is described as follows: qHTS Validation Assay for Inhibitors of Leishmania Mexicana Pyruvate Kinase (AID 945).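 Further: 0% = DMSO only neutral control wells.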 In outline:
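The enzyme is a highly purified E451W mutant of LmPYK used at 0.2 nM. It converts 0.5 mM PEP and 0.1 mM ADP over 1 h at room temperature; product ATP is quantified by luciferase luminescence relative to DMSO controls.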

The target of experiment [14] is Alpha-galactosidase A (Homo sapiens) (UniProt P06280). The experiment is described as follows: Counterscreen for Glucocerebrosidase Inhibitors: qHTS Assay for Human alpha-Galactosidase at pH 4.5 (AID 992). Further: 0% is about no effect. The essentials:
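Each compound is preincubated briefly with 2 nM enzyme before substrate addition (80 uM); plates then sit 20 min at ambient temperature, are quenched with 1M NaOH/1M glycine, and read fluorometrically.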
Background: The purpose of a counterscreen is to sort out artefacts and off-target activity.

Experiment [15] has as its target alpha-glucosidase (Oryza sativa, rice) (UniProt Q653V4). The experiment is described as follows: Counterscreen for Glucocerebrosidase Inhibitors: qHTS Assay for Rice alpha-Glucosidase at pH 5.0 (AID 997).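 Further: 0% = full activity with enzyme and -100% = basal without enzyme.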 In outline:
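Endpoint fluorogenic assay at pH 5.0: compounds (0.7 nM to 77 uM) titrated against 4 nM rice enzyme and 400 uM 4-MU-alpha-glucoside for 20 min at room temperature; NaOH/glycine stop, read ex 365/em 440 nm, Hill-fitted AC50.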

Experiment [16] deals with Guanine nucleotide-binding protein G(i) subunit alpha-1 (Homo sapiens) (UniProt P63096). The experiment is described as follows: qHTS Assay for Inhibitors of RGS12 GoLoco Motif Activity (Green Fluorophore) (AID 879).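 Further: 0% = labeled peptide with Gαi1 and full inhibition = labeled peptide alone without protein; negative values mean loss of peptide binding seen as reduced polarization.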 In outline:
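A drop in FITC polarization marked displacement of the FITC-tagged RGS12 GoLoco peptide (10 nM) from Gαi1 (50 nM). Compounds were incubated 10 min at room temperature in Tris pH 7.5 buffer containing 150 mM NaCl, 0.1 mM GDP and 0.05% NP40; unlabeled peptide titration served as control.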

The target in experiment [17] is Muscarinic acetylcholine receptor M1 (Rattus norvegicus) (UniProt P08482). The experiment is described as follows: qHTS Assay for Antagonists of Acetylcholine Muscarinic M1 Receptor: Kinetic Measurement of Intracellular Calcium Response (AID 943).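 Further: Fluo-4 calcium signal as peak divided by basal fluorescence over 4 min; nearly all actives have a fitted effect of over 75% in size.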 In outline:
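Quantitative HTS in CHO-M1 (rat receptor) cells: 10 min compound exposure ahead of 100 nM carbachol, Fluo-4 fluorescence followed 4 min, value expressed as peak-to-basal ratio.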

For experiment [18], the target named is Pyruvate kinase PKM (Homo sapiens) (UniProt P14618). The experiment is described as follows: qHTS Assay for Activators of Human Muscle Pyruvate Kinase (AID 954; active means well fitted curve in the direction sought with a large enough effect, not every such curve was filed as active;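 further: 0% = uninhibited enzyme and -100% = no enzyme or full thiadiazolimine inhibition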). In outline:
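Screening used highly purified human pyruvate kinase M2 under submaximal activity, with PEP at its Km and ADP below Km. After an hour at room temperature, ATP was read by luciferase luminescence.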

Structures are written as SMILES. Several values for one entry are separate records, joined by “and”; a condition that tells them apart may be missing. Identical values can stand only once. Values without a mark were called inactive. Results filed as inconclusive are left out. Activity calls are given as the source filed them. Unless noted, the call rests on the fitted dose curve; in most records, active means well fitted curve in the direction sought with a large enough effect; inconclusive means small, poorly fitted or top-dose-only effect, or another doubt; inactive means no such curve, though single readings can be large; an effect the other way counts as inactive or inconclusive.

Cytochrome P450 1A2 (Homo sapiens), sequence (P05177 whole entry, looked up): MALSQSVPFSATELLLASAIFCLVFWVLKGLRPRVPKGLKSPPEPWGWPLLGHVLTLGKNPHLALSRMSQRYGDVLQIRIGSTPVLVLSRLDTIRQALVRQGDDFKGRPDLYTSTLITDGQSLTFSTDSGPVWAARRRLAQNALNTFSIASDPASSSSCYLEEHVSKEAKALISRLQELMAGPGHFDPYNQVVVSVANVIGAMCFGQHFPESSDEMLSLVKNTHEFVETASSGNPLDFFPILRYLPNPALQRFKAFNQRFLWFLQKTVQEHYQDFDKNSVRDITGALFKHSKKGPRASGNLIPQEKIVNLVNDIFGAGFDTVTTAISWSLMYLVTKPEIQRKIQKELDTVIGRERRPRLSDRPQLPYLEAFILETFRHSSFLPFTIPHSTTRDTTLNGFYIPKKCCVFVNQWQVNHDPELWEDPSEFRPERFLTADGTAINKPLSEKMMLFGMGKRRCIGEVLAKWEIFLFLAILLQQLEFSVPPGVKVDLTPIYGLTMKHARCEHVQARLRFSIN
Glucocorticoid receptor (Homo sapiens), sequence (P04150 whole entry, looked up, the tested form may be a part): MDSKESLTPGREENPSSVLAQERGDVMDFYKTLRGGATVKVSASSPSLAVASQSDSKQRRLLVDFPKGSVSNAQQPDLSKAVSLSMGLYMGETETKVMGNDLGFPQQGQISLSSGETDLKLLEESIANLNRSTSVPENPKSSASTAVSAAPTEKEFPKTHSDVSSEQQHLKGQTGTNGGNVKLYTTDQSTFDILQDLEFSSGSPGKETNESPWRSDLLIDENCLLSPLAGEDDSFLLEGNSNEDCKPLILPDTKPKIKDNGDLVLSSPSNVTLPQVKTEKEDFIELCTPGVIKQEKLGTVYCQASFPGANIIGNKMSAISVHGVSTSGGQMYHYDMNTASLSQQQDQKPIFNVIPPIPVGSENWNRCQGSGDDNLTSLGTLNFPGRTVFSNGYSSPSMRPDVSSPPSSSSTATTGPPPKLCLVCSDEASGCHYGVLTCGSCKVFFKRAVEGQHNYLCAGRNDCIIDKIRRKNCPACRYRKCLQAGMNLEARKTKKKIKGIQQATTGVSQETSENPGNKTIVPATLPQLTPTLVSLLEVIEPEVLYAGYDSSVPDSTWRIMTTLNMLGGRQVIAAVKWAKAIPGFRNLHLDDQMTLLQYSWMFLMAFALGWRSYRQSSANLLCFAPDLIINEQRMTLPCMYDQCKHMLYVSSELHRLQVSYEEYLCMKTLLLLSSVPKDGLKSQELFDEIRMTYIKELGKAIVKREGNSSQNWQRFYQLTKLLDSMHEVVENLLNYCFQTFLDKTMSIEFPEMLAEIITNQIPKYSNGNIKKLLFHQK
Muscarinic acetylcholine receptor M1 (Rattus norvegicus), sequence (P08482 whole entry, looked up): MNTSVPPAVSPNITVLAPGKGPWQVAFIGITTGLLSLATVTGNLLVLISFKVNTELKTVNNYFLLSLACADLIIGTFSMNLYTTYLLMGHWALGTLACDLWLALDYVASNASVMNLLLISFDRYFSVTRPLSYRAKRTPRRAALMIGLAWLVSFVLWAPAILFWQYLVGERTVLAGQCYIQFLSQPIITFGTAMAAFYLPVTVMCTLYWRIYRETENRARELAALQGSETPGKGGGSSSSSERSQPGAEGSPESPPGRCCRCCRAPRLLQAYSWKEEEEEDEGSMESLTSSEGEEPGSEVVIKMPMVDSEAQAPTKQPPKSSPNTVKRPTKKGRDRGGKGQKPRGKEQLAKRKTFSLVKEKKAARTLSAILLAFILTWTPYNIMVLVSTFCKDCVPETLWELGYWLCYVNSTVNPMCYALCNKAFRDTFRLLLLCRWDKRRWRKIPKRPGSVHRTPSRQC
Pyruvate kinase (Leishmania mexicana), sequence (Q27686 2-499 E452W): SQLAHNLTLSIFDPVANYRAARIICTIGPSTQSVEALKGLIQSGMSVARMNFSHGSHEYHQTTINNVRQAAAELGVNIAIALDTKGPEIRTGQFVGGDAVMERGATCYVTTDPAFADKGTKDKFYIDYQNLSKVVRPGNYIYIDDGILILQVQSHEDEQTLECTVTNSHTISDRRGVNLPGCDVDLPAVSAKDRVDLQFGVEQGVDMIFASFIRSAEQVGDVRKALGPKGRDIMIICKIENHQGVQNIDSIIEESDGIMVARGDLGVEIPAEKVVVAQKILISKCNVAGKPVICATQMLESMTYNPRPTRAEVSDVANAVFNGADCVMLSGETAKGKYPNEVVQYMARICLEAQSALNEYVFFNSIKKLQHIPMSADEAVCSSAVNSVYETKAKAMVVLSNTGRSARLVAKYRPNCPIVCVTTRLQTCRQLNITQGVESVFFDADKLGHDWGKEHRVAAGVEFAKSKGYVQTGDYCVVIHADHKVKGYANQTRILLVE
Alpha-galactosidase A (Homo sapiens), sequence (P06280 whole entry, looked up): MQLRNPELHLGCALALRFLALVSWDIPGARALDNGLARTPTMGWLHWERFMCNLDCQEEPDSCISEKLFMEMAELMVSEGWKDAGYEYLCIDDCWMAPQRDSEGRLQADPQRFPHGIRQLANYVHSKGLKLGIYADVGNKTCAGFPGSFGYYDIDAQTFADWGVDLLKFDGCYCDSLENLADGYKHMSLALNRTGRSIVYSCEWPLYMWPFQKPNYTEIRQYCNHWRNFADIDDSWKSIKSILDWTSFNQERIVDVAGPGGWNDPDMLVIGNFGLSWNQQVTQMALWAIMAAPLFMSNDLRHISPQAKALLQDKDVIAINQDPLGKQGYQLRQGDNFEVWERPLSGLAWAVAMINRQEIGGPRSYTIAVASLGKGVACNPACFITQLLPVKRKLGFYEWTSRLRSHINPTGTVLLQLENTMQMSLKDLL
3',5'-cyclic-AMP phosphodiesterase 4B (Homo sapiens), sequence (Q07343 whole entry, looked up): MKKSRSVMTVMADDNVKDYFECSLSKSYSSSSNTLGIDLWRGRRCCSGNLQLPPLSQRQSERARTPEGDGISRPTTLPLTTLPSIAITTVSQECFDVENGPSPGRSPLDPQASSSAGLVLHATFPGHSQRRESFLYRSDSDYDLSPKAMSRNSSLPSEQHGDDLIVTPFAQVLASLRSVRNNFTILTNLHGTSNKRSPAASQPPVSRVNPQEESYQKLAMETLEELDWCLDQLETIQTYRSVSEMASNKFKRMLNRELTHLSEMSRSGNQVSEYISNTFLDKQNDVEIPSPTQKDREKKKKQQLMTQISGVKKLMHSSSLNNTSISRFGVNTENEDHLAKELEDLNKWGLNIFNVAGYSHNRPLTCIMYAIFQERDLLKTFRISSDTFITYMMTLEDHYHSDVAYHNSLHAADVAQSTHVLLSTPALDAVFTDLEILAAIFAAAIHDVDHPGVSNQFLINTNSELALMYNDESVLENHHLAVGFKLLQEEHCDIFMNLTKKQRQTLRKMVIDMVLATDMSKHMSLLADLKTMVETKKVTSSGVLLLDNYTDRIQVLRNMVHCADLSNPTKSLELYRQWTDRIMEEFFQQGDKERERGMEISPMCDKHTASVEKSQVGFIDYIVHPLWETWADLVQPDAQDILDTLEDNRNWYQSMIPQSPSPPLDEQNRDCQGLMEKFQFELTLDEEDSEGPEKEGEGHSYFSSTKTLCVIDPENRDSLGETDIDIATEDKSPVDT
Pyruvate kinase PKM (Homo sapiens), sequence (P14618 whole entry, looked up): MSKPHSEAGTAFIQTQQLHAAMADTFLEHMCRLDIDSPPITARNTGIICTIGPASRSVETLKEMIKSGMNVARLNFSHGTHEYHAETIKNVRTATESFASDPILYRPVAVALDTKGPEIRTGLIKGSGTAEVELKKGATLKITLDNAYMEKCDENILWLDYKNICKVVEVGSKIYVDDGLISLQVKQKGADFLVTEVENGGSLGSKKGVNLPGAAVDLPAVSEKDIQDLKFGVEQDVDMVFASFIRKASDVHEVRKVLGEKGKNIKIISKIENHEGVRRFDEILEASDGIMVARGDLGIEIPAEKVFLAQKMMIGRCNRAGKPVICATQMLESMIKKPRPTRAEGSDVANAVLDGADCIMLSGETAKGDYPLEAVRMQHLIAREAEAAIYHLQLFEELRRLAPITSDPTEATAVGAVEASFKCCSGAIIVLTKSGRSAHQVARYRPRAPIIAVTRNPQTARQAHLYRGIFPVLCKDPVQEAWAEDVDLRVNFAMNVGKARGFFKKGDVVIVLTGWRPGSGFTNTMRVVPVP
Guanine nucleotide-binding protein G(i) subunit alpha-1 (Homo sapiens), sequence (P63096 whole entry, looked up): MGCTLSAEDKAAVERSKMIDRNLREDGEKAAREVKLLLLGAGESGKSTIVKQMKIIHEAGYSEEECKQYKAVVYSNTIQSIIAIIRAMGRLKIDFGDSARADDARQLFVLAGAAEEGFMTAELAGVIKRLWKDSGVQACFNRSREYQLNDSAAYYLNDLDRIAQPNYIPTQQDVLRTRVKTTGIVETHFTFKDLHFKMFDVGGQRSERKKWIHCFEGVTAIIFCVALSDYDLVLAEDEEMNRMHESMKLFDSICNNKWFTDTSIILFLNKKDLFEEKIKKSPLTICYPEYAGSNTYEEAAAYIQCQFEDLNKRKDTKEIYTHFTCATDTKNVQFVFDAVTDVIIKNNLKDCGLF
Cytochrome P450 2C9 (Homo sapiens), sequence (P11712 whole entry, looked up): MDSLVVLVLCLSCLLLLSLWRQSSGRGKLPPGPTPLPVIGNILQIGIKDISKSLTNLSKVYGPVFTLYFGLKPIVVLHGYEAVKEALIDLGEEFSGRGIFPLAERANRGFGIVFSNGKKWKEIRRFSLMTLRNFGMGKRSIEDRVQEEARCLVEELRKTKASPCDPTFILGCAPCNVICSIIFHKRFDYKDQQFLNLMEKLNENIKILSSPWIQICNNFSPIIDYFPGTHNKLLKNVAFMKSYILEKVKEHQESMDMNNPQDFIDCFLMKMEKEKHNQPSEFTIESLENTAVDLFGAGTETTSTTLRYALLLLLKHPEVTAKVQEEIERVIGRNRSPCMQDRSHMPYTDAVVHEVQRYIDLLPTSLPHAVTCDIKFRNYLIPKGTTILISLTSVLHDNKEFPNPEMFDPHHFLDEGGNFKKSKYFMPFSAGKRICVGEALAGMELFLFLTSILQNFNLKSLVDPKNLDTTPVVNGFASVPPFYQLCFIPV

For the compound `CC[C@@H]1CN2CCc3cc(OC)c(OC)cc3[C@H]2C[C@@H]1C[C@H]1NCCc2cc(OC)c(OC)cc21`, the activity change, negative = inhibition is -115% [at 17.2 µM] (active) in experiment [1] and -120% [at 17.2 µM] (active) in experiment [3]. In addition, the Potency entry in [2], in [7] and in [8] was “inactive” each time. In addition, the activity, negative = inhibition in experiment [4] is -94.8% [at 17.2 µM] (active). The Potency in experiment [5] was > 20.6 µM and > 46 µM; in [6], > 20.6 µM and > 46 µM.

Regarding `CSc1nc(N)c2ncn([C@@H]3O[C@@H](COP(=O)(O)OP(=O)(O)O)[C@@H](O)[C@H]3O)c2n1`, the activity change, negative = inhibition in [1] was 22.9% [at 38 µM]; in [3], 6.32% [at 38 µM]. Further, the Potency result in [2], in experiment [9], in experiment [10], in [12] and in [15] was “inactive” in each case. Further, the activity, negative = inhibition in [4] is 5.34% [at 38 µM]. Besides, the Potency in experiment [5] and in experiment [6] was over 46 µM each time. Also, the compound was called inactive in experiment [11], in [13] and in [14].

Take `[N-]=[N+]=Nc1ccc(C(=O)CSC[C@@H](NC(=O)CC[C@@H](N)C(=O)O)C(=O)NCC(=O)O)cc1`: the activity change, negative = inhibition in experiment [1] was -0.0447% [at 38 µM]; in experiment [3] it was -3.2% [at 38 µM]. Also, the Potency result in experiment [2], in experiment [9], in experiment [10], in experiment [17], in [12] and in experiment [15] was “inactive” each time. The activity, negative = inhibition in [4] was 10.6% [at 38 µM]. Besides, the Potency in experiment [5] and in experiment [6] was over 46 µM in each case. The compound was classed as inactive in experiment [16], in experiment [11], in [13], in [18] and in [14].
